# According to PubChem BioAssay:
# Values joined by “and” are separate entries in the source; they are usually repeats but may differ in a detail not shown here. Equal values may be shown once. Records with an inconclusive call do not appear. Active and inactive are the calls of the source.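 The calls were made as follows, unless noted: active = normalized viability below 100% at a tested concentration; inactive = the rest.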
# What was measured:
# [1] = P. berghei load reduction in hepatocytes – cell-based, HepG2, luciferase luminescence, HepG2 viability, primary screen (AID 624349; in the data active = parasite load remaining mostly below about 12%, no sharp cut-off; inactive = mostly above about 10%;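 also: 100% = mean of DMSO negative control wells on the same plate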); details: P. berghei liver stage in HepG2, luciferase luminescence, concentration not given here; parasite load remaining: stronger effect = lower value; viability: measured here: HepG2 viability without parasites
# [2] = viability loss in pontine glioma line – cell-based, SU-DIPG-XVII, MIPE5.0, CellTiter-Glo, qHTS, dose response (AID 1347060; cut-off not given, nearly all actives have AC50 up to about 26 µM;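 also: cells exposed to compound for 48 hours before viability readout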); details: CellTiter-Glo ATP luminescence
# [3] = viability loss in pontine glioma line – cell-based, JHH-DIPG-1, MIPE4.0, CellTiter-Glo, qHTS, dose response (AID 1347062; cut-off not given, nearly all actives have AC50 up to about 27 µM;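 also: cells exposed to compound for two days before readout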); details: JHH-DIPG-1 viability, CellTiter-Glo ATP luminescence
# [4] = viability loss in pontine glioma line – cell-based, SU-DIPG-IV, MIPE4.0, CellTiter-Glo, qHTS, dose response (AID 1347063; cut-off not given, nearly all actives have AC50 up to about 30 µM;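 also: compound exposure lasted 48 hours before the viability readout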); details: CellTiter-Glo ATP luminescence
# [5] = viability loss in pontine glioma line – cell-based, SU-DIPG-XIII, MIPE5.0, CellTiter-Glo, qHTS, dose response (AID 1347064; cut-off not given, nearly all actives have AC50 up to about 23 µM;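 also: cells exposed to compound for 48 hours before the viability read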); details: CellTiter-Glo ATP luminescence
# [6] = viability loss in pontine glioma line – cell-based, SU-DIPG-XXV, MIPE5.0, CellTiter-Glo, qHTS, dose response (AID 1347065; cut-off not given, nearly all actives have AC50 up to about 26 µM;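 also: cells exposed to compound for 48 hours before ATP readout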); details: CellTiter-Glo ATP luminescence
# [7] = growth inhibition of DIPG cells – cell-based, MIPE4.0 library, CellTiter-Glo luminescence, qHTS (AID 1347066; cut-off not given, nearly all actives have AC50 up to about 30 µM;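 also: cells exposed to compound for 48 hours before readout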); details: SU-DIPG-VI viability, CellTiter-Glo ATP luminescence
# [8] = viability loss with induced miR-34 in A549 – imaging, A549 dox-inducible miR-34, nuclei and caspase counts, primary screen (AID 1347080;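 active = compounds whose cell count with miR-34 switched on is under 0.7 times the count with it off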); details: A549 miR-34 inducible, Hoechst nuclei count, 48 h
# [9] = MELAS cybrid and Rieske KO viability enhancers – cell-based, MELAS cybrids, Rieske KO mouse fibroblasts, CellTiter-Glo, primary screen (AID 1508586;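 active = mean z-score across replicates of 1.96 or higher in either the MELAS or the Rieske mutant cell line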;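 also: z relative to plate mean and SD of compound and empty wells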); details: low glucose
# [10] = JHH-DIPG-1 glioma cell viability, MIPE5.0 library, CellTiter-Glo luminescence, qHTS (AID 1347067; cut-off not given, nearly all actives have AC50 up to about 26 µM;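 also: cells exposed to compound for 48 hours before readout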); details: JHH-DIPG-1 glioma viability, CellTiter-Glo ATP luminescence
# [11] = growth inhibition of DIPG cells – cell-based, MIPE5.0 library, qHTS (AID 1347068; cut-off not given, nearly all actives have IC50 up to about 30 µM;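 also: cells exposed to compound for 48 hours before viability readout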); details: SU-DIPG-XXV viability
# [12] = drug combination growth inhibition, ovarian cancer – cell-based, oncology-focused library, rucaparib conditional, profiling panel (AID 1508598); details: patient-derived ovarian cancer cells, CellTiter-Glo viability, 144 h, stronger effect = lower value
smiles,measurement,setting,value
CC(C)=CC[C@@H](O)C1=CC(=O)c2c(O)ccc(O)c2C1=O,parasite load remaining,[1],4.44% (active)
same,viability,[1],99.5%
same,AC50,[2],20900 nM (active)
same,AC50,[3],526 nM (active)
same,AC50,[4],2960 nM (active)
same,AC50,[5],11800 nM (active)
same,AC50,[6],10500 nM (active)
same,AC50,[7],2960 nM (active)
same,fold change,"[8]; stronger effect = lower value, cell number ratio, induced over uninduced",1.09 (inactive) and 1.03 (inactive)
same,fold change,[8]; measured here: relative caspase fold change +Dox/-Dox,1.1 and 1.06
same,cell count,"[8]; measured here: total cells with miR-34 induction, stronger effect = lower value",2290 and 4460
same,cell count,[8]; measured here: total cells without miR-34 induction,2110 and 4340
same,z-score,"[9]; MELAS cybrid survival, CellTiter-Glo 48 h, stronger effect = higher value",-1.24 (inactive)
same,z-score,"[9]; Rieske KO mouse fibroblast survival, CellTiter-Glo 72 h",1.65
CN1CCCN(C(=O)c2cccc(-c3ccc(/C=C4/C(=O)Nc5ccc(Cl)cc54)o3)c2)CC1,AC50,[2],8330 nM (active)
same,AC50,[3],20900 nM (active)
same,AC50,[4],9350 nM (active)
same,AC50,[5],7420 nM (active)
same,AC50,[6],10500 nM (active)
same,AC50,[7],10500 nM (active)
same,AC50,[10],2350 nM (active)
same,IC50,[11],29500 nM (active)
same,viability,"[12]; at 0.000305 µM, OCI-C5x cells, with rucaparib 10 µM, 100% = cells with rucaparib alone",101% (inactive)
same,viability,"[12]; at 0.000305 µM, OCI-C5x cells, without rucaparib",96.5% (active)
same,viability,"[12]; at 0.000305 µM, OCI-P5x cells, with rucaparib 20 µM, 100% = cells with rucaparib alone",105% (inactive)
same,viability,"[12]; at 0.000305 µM, OCI-P5x cells, without rucaparib",105% (inactive)
same,viability,"[12]; at 0.00122 µM, OCI-C5x cells, with rucaparib 10 µM, 100% = cells with rucaparib alone",103% (inactive)
same,viability,"[12]; at 0.00122 µM, OCI-C5x cells, without rucaparib",102% (inactive)
same,viability,"[12]; at 0.00122 µM, OCI-P5x cells, with rucaparib 20 µM, 100% = cells with rucaparib alone",107% (inactive)
same,viability,"[12]; at 0.00122 µM, OCI-P5x cells, without rucaparib",103% (inactive)
same,viability,"[12]; at 0.00488 µM, OCI-C5x cells, with rucaparib 10 µM, 100% = cells with rucaparib alone",99.3% (active)
same,viability,"[12]; at 0.00488 µM, OCI-C5x cells, without rucaparib",104% (inactive)
same,viability,"[12]; at 0.00488 µM, OCI-P5x cells, with rucaparib 20 µM, 100% = cells with rucaparib alone",106% (inactive)
same,viability,"[12]; at 0.00488 µM, OCI-P5x cells, without rucaparib",106% (inactive)
same,viability,"[12]; at 0.0195 µM, OCI-C5x cells, with rucaparib 10 µM, 100% = cells with rucaparib alone",90.6% (active)
same,viability,"[12]; at 0.0195 µM, OCI-C5x cells, without rucaparib",99.3% (active)
same,viability,"[12]; at 0.0195 µM, OCI-P5x cells, with rucaparib 20 µM, 100% = cells with rucaparib alone",97.1% (active)
same,viability,"[12]; at 0.0195 µM, OCI-P5x cells, without rucaparib",103% (inactive)
same,viability,"[12]; at 0.0781 µM, OCI-C5x cells, with rucaparib 10 µM, 100% = cells with rucaparib alone",108% (inactive)
same,viability,"[12]; at 0.0781 µM, OCI-C5x cells, without rucaparib",107% (inactive)
same,viability,"[12]; at 0.0781 µM, OCI-P5x cells, with rucaparib 20 µM, 100% = cells with rucaparib alone",109% (inactive)
same,viability,"[12]; at 0.0781 µM, OCI-P5x cells, without rucaparib",102% (inactive)
same,viability,"[12]; at 0.313 µM, OCI-C5x cells, with rucaparib 10 µM, 100% = cells with rucaparib alone",105% (inactive)
same,viability,"[12]; at 0.313 µM, OCI-C5x cells, without rucaparib",111% (inactive)
same,viability,"[12]; at 0.313 µM, OCI-P5x cells, with rucaparib 20 µM, 100% = cells with rucaparib alone",100% (active)
same,viability,"[12]; at 0.313 µM, OCI-P5x cells, without rucaparib",94.8% (active)
same,viability,"[12]; at 1.25 µM, OCI-C5x cells, with rucaparib 10 µM, 100% = cells with rucaparib alone",98% (active)
same,viability,"[12]; at 1.25 µM, OCI-C5x cells, without rucaparib",96.2% (active)
same,viability,"[12]; at 1.25 µM, OCI-P5x cells, with rucaparib 20 µM, 100% = cells with rucaparib alone",95.1% (active)
same,viability,"[12]; at 1.25 µM, OCI-P5x cells, without rucaparib",93.4% (active)
same,viability,"[12]; at 5 µM, OCI-C5x cells, with rucaparib 10 µM, 100% = cells with rucaparib alone",2.49% (active)
same,viability,"[12]; at 5 µM, OCI-C5x cells, without rucaparib",2.79% (active)
same,viability,"[12]; at 5 µM, OCI-P5x cells, with rucaparib 20 µM, 100% = cells with rucaparib alone",1.66% (active)
same,viability,"[12]; at 5 µM, OCI-P5x cells, without rucaparib",1.82% (active)
CC(C)c1nn(-c2c(Cl)cccc2Cl)c2nc(Cc3ccc(OCCO)cc3)[nH]c(=O)c12,parasite load remaining,[1],77.3% (inactive)
same,viability,[1],79.7%
same,AC50,[2],41.7 nM (active)
same,AC50,[3],118 nM (active)
same,AC50,[4],83.3 nM (active)
same,AC50,[5],46.8 nM (active)
same,AC50,[6],41.7 nM (active)
same,AC50,[10],46.8 nM (active)
same,IC50,[11],83.3 nM (active)
